Phagocyt inh = macrophage phagocytosis inhibition | J774A.1 macrophage IgG-bead phagocytosis, imaging | inhibition, % at 5 µM | actives 0.07% (n = 110,000);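 active means inhibition above the mean of the plate negative controls plus 5 SD, cut at about 13% in these data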;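 further: phagocytic index as fraction of beads internalized from green versus red external bead signal; plate controls were DMSO negative control for no effect and cytochalasin-D positive control for full effect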
IL1B NFkB pot = enhances IL-1B driven NFkB nuclear translocation | HUVEC IL-1B NFkB p65 nuclear translocation imaging | activation, % at 2 µM | actives 0.3% (n = 94,000);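 active means activation above 40%, about the mean plus 3 SD, also judged a hit on visual image review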;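 further: percent activation is computed from the nuclear over cytoplasmic p65 intensity ratio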
NFkB transloc inh = blocks IL-1B driven NFkB nuclear translocation in HUVEC cells. inhibition, % at 2 µM. actives 0.43% (n = 94,000). HUVEC IL-1B NFkB p65 nuclear translocation imaging. AID 796;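 active means inhibition above about 30% together with a positive call from visual inspection of the well image, limit read from the data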;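 further: nuclear over cytoplasmic p65 intensity ratio measured by imaging; 0% = IL-1B stimulated DMSO wells and 100% = unstimulated DMSO wells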
HUVEC tox TNFa = HUVEC cytotoxicity counter-screen, TNF alpha stimulated; cell count reduction, % at 2 µM; actives 0.17% (n = 93,000); AID 848; HUVEC TNFalpha-stimulated, Hoechst cell count, imaging;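 active means cell count reduction exceeding the screen mean by over 5 SD, scaled to untreated wells per plate, cut at about 78% in these data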;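 further: cells counted after 24 h of TNF alpha exposure following the 1 h pretreatment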
HUVEC tox IL1B = toxic to HUVEC cells under IL-1B stimulation; AID 845; HUVEC cell count loss, Hoechst imaging, IL-1B stimulated; cell count reduction, % at 2 µM; actives 0.41% (n = 94,000);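 active means cell count reduction more than 3 SD above the screen-wide mean, cut at about 70% in these data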;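 further: normalized per plate to untreated control cells as the no-loss baseline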
* = called active by the depositor; [ ] = another dose, or the depositor's remark. This is a sample that favours compounds with a hit; in the whole collection about 0.93% have one here.

For Cc1n[nH]c(C)c1CCc1nc2c3ccccc3nc(SCC(=O)Nc3ccccc3F)n2n1 the results were Phagocyt inh -1, IL1B NFkB pot -9, NFkB transloc inh 9, HUVEC tox TNFa 15 and HUVEC tox IL1B 86*.
Cc1c(Cl)cccc1-n1ccnc1SCC(=O)O was read as Phagocyt inh 0, IL1B NFkB pot -1, NFkB transloc inh 1, HUVEC tox TNFa 78* and HUVEC tox IL1B 8.
Screening CN1CC=C2C(C#N)=C(N)C(C#N)(C#N)[C@H](c3cccc(Cl)c3)C2C1 (stereo not given in full) returned Phagocyt inh 1, IL1B NFkB pot -34, NFkB transloc inh 34*, HUVEC tox TNFa -4 and HUVEC tox IL1B -42.
For CCOc1ccc(NC(=O)c2cccc3c2C(=O)N(CCOC)C3)cc1 the results were Phagocyt inh -2, IL1B NFkB pot -10, NFkB transloc inh 10, HUVEC tox TNFa 6 and HUVEC tox IL1B -19.
`CC(C)(C)NC(=O)C(c1cccs1)N(CC1CCCO1)C(=O)Cn1nnc(-c2cccs2)n1` (stereo not given) gave Phagocyt inh -1, IL1B NFkB pot 48*, NFkB transloc inh -48, HUVEC tox TNFa 2 and HUVEC tox IL1B -8.
Screening Cc1ccc(C(=O)Nc2ccc(O)cc2C(=O)O)cc1C returned Phagocyt inh -1, IL1B NFkB pot 119*, NFkB transloc inh -119, HUVEC tox TNFa 4 and HUVEC tox IL1B 8.
`N#Cc1c(NC(=O)c2cnccn2)sc2c1CCCC2` gave Phagocyt inh -6.
For O=C(O)C(Cc1ccccc1)N1Cc2ccccc2C1=O (stereo not given) the results were Phagocyt inh -1, IL1B NFkB pot 40*, NFkB transloc inh -40, HUVEC tox TNFa -47 and HUVEC tox IL1B 5.
CCOC(=O)c1c(C)n(C)c2ccc(OC)c(NC(=O)CN3CCN(Cc4ccccc4)CC3)c12 was read as IL1B NFkB pot -7, NFkB transloc inh 7, HUVEC tox TNFa -35 and HUVEC tox IL1B -13.
`O=C1CC(C2CCCO2)C(=O)N1Cc1ccccc1` (stereo not given) gave Phagocyt inh 69*, IL1B NFkB pot -19, NFkB transloc inh 19, HUVEC tox TNFa -20 and HUVEC tox IL1B -56.
For Clc1ccc(OCc2nc(-c3ccccn3)no2)c(Br)c1 the results were Phagocyt inh 0, IL1B NFkB pot -36, NFkB transloc inh 36*, HUVEC tox TNFa -27 and HUVEC tox IL1B -14.
`Cc1ccc(NC(=S)Nc2ccc(OC(F)F)c(Cl)c2)cc1Cl` gave Phagocyt inh -4.
`Cc1ccc(OCC(=O)N2CCCCCC2)c(C)c1` gave Phagocyt inh 0, IL1B NFkB pot 21, NFkB transloc inh -21, HUVEC tox TNFa -18 and HUVEC tox IL1B 86*.
`CC1(C)CC(=O)C=C(Nc2ccc(C(=O)O)cc2)C1` gave IL1B NFkB pot 20, NFkB transloc inh -20, HUVEC tox TNFa -3 and HUVEC tox IL1B -18.
For O=C1CCc2nc3sc4c(c3c(=O)n2N1)CCCC4 the results were IL1B NFkB pot 5, NFkB transloc inh -5, HUVEC tox TNFa 1 and HUVEC tox IL1B 18.
For O=C(Nc1ccc([N+](=O)[O-])cc1)Nc1nc(-c2ccc(Cl)s2)cs1 the results were Phagocyt inh -1.
For Cc1cc(NC(=O)C2C3C=CC(C3)C2C(=O)O)no1 (stereo not given) the results were Phagocyt inh -3, IL1B NFkB pot 27, NFkB transloc inh -27, HUVEC tox TNFa 100* and HUVEC tox IL1B -45.
For COc1cc(/C=C/C(=O)OCC(=O)N2CCc3ccccc3C2)ccc1O the results were Phagocyt inh 66*[artifact].
Screening CCN(CC)c1ccc2cc(-c3nc4ccccc4n3C)c(=O)oc2c1 returned Phagocyt inh 4, IL1B NFkB pot -34, NFkB transloc inh 34*, HUVEC tox TNFa 66 and HUVEC tox IL1B 59.
For Cc1cc(C)c(C#N)c(SCc2ccccc2)n1 the results were IL1B NFkB pot -20, NFkB transloc inh 20, HUVEC tox TNFa -12 and HUVEC tox IL1B 91*.
For CCN(CC)c1ccc2cc(-c3nc4ccccc4[nH]3)c(=O)oc2c1 the results were Phagocyt inh 0, IL1B NFkB pot 11, NFkB transloc inh -11, HUVEC tox TNFa -21 and HUVEC tox IL1B -2.
`COc1ccc(N2CCN(C(CNC(=O)c3ccco3)c3cccnc3)CC2)cc1` (stereo not given) gave Phagocyt inh -1, IL1B NFkB pot 40*, NFkB transloc inh -40, HUVEC tox TNFa -44 and HUVEC tox IL1B -12.
O=C(Cn1nnc2c(cnn2-c2ccc(F)cc2)c1=O)c1ccccc1F was read as Phagocyt inh -1, IL1B NFkB pot 1, NFkB transloc inh -1 and HUVEC tox IL1B 92*.
Screening O=C(CCc1nc2ccccc2[nH]1)Nc1ccc2c(c1)OCO2 returned IL1B NFkB pot -43, NFkB transloc inh 44*, HUVEC tox TNFa -6 and HUVEC tox IL1B 0.
For COc1ccc2nc(SCC(=O)N3CCN(c4ccccc4F)CC3)c(C#N)cc2c1 the results were IL1B NFkB pot -46, NFkB transloc inh 46*, HUVEC tox TNFa 17 and HUVEC tox IL1B 1.
`CC(C)(CNC(=O)/C=C/c1ccc(F)cc1)CNC(=O)/C=C/c1ccc(F)cc1` gave Phagocyt inh 4.
For CC(=O)c1ccc(N(C(=O)Cn2nnc(-c3ccccc3)n2)C(C(=O)NC2CCCCC2)c2ccccn2)cc1 (stereo not given) the results were Phagocyt inh -2.
For Cc1ccc(-c2nc(NC(=O)c3nn(C)cc3[N+](=O)[O-])sc2C)cc1 the results were IL1B NFkB pot -24, NFkB transloc inh 24, HUVEC tox TNFa 26 and HUVEC tox IL1B 26.
For CN1CCc2c1nc1ccccc1c2N=C1CCCN1Cc1ccccc1 the results were Phagocyt inh -2.
`C1=Nc2c(NCc3ccccc3)ncnc2Oc2ccccc21` gave Phagocyt inh -1, IL1B NFkB pot -98, NFkB transloc inh 98*, HUVEC tox TNFa -2 and HUVEC tox IL1B 91*.
For Cc1ccccc1N1C(=O)N(c2cccc(C(F)(F)F)c2)C2CS(=O)(=O)CC21 (stereo not given) the results were Phagocyt inh 0, IL1B NFkB pot 73*, NFkB transloc inh -73, HUVEC tox TNFa -19 and HUVEC tox IL1B -9.
Screening CCOc1cc(S(=O)(=O)NCCc2ccccc2C)c(OCC)cc1-n1cnnn1 returned Phagocyt inh 0, IL1B NFkB pot 26, NFkB transloc inh -26, HUVEC tox TNFa -34 and HUVEC tox IL1B -8.
`Cc1cc(C)c(C#N)c(SCC(=O)OC2CCCCC2)n1` gave Phagocyt inh 0.

Screening results as filed in PubChem.
